# Test results published in PubChem BioAssay (NCI).
# The panel holds about 83,000 compounds, 20% with a hit somewhere; the sample as a whole holds those more often.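 The endpoint reported here, percent growth, reads 100 for growth as untreated, 0 for no net growth and -100 for all cells dead.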 A number with no mark means an inactive call. Active and inactive are the calls of the source. Rule for the calls: active = growth percent below 10; inactive = the rest.
# Test system: OVCAR-4 ovarian
# Experiment: NCI-60 one-dose screen, 48 h (100 = growth as untreated, 0 = no growth, -100 = all killed)
# Details: 10 µM
row,Structure (SMILES),growth
1,CCCCCCN=C(N)CCCCCCCCCCC(N)=NCCCCCC,27.6%
2,CNC(=O)c1cc(Oc2ccc(NC(=O)Nc3ccc(Cl)c(C(C)(C)C)c3)c(F)c2)ccn1,33.1%
3,CN(C)c1ccc2c(c1)OC(N)=C(C#N)C2c1ccc2c(c1)CCO2 (centres undefined),48.3%
4,CCc1c(C(=O)NCc2c(O)ccc3cccc(O)c23)[nH]c(C)c1C(C)=O,27.6%
5,CC(=O)c1ccc(NCn2nc(-c3ccc(Cl)cc3)oc2=S)cc1,113%
6,COC(=O)c1cnc2c(c1)Oc1ccc(Cl)cc1-c1cc(C)nn1-2,-13.1% (active)
7,Clc1cc(Cl)c(Cl)c(-c2nc(-c3cccnc3)cs2)c1,68.7%

# Test system: SK-OV-3 ovarian
# Experiment: as above
# Details: 10 µM
row,Structure (SMILES),growth
1,CC1(C)CNC(=O)N1,95.6%
2,Nc1ccn([C@@H]2O[C@H](COP(=O)(O)O[C@@H]3C[C@H](n4cc(F)c(=O)[nH]c4=O)O[C@@H]3COP(=O)(O)O[C@@H]3C[C@H](n4cc(F)c(=O)[nH]c4=O)O[C@@H]3COP(=O)(O)O[C@@H]3C[C@H](n4cc(F)c(=O)[nH]c4=O)O[C@@H]3COP(=O)(O)O[C@@H]3C[C@H](n4cc(F)c(=O)[nH]c4=O)O[C@@H]3COP(=O)(O)O[C@@H]3C[C@H](n4cc(F)c(=O)[nH]c4=O)O[C@@H]3COP(=O)(O)O[C@@H]3C[C@H](n4cc(F)c(=O)[nH]c4=O)O[C@@H]3COP(=O)(O)O[C@@H]3C[C@H](n4cc(F)c(=O)[nH]c4=O)O[C@@H]3COP(=O)(O)O[C@@H]3C[C@H](n4cc(F)c(=O)[nH]c4=O)O[C@@H]3COP(=O)(O)O[C@@H]3C[C@H](n4cc(F)c(=O)[nH]c4=O)O[C@@H]3COP(=O)(O)O[C@@H]3C[C@H](n4cc(F)c(=O)[nH]c4=O)O[C@@H]3COP(=O)(O)OCCOCCOCCOCCOCCOCCO)[C@H](O)C2O)c(=O)n1 (some centres undefined),32%
3,CCCCN(CCCC)c1ccc(C(=NC(C)CCCN(CC)CC)c2ccc(N(C)C)cc2)cc1 (centres undefined),-70.9% (active)
4,Cc1nc2cc(-n3c(-c4ccc(F)cc4)nc4ccccc4c3=O)ccc2n1Cc1ccccc1,58.8%
5,CN(C)Cc1cccs1,87.8%
6,CCCCCCCCCCCCc1ccc(C(=O)/C=C/C(=O)O)cc1,98.6%
7,Nc1nsc(C(=O)c2ccc(O)cc2)n1,92.8%
8,O=C(CSc1nnc(-c2ccc(Cl)cc2)o1)c1ccccc1,102%
9,CCCCOCC(=O)NC(NP(=O)(N(C)C)N(C)C)C(Cl)(Cl)Cl (centres undefined),124%
10,CCOc1ccc(-n2cc(-c3ccc(N(C)C)cc3)[n+]3c2CCCCC3)cc1,-5.85% (active)
11,CCC1(C)OC(=O)NC1=O (centres undefined),84%
12,CC(=O)Nc1ccc(Sc2ccc(NC(C)=O)cc2)cc1,82%
13,O=C1CC[C@@H](C(=O)N[C@H]2CSSC[C@@H](C(=O)NCCc3ccccc3)NC(=O)[C@H](Cc3ccccc3)NC(=O)[C@@H]3CCCN3C(=O)[C@@H]3CCCN3C2=O)N1,97.5%
14,O=C1CC(c2cccc(-c3cccnc3)c2)=Nc2ccc(Br)cc2N1,46.5%
15,CCCCCC(CCC)COC(=O)c1ccc(OC)cc1 (centres undefined),101%
16,O=c1oc2cc(OS(=O)(=O)C3CC3)ccc2c2c1CCCCCC2,89.1%

row,Structure (SMILES),growth
1,C=C1C(=O)O[C@H]2[C@H]1CC/C(COC(=O)OCCCCCOC(=O)OC/C1=C/CC[C@@]3(C)O[C@H]3[C@H]3OC(=O)C(=C)[C@@H]3CC1)=C\CC[C@@]1(C)O[C@@H]21,54.6%
2,COc1cc2nc(Sc3sc(N)nc3C)n(-c3ccc(Oc4ccccc4)cc3)c(=O)c2cc1OC,114%
3,CCCCCCCCCCN=C(c1ccc(N(C)C)cc1)c1ccc(N(C)C)cc1,16.6%
4,Cc1cccc2c(Nc3ccc(NS(C)(=O)=O)cc3)c3ccc([N+](=O)[O-])cc3nc12,38.3%
5,C[C@H](NC(=O)[C@@H]1CSSC[C@@H](NC(=O)Cc2nc3ccccc3cc2O)C(=O)NCC(=O)N1C)c1ccccc1,88.4%
6,COc1c(-c2c3sc(=O)[nH]c3nc3c2c(=O)[nH]n3C(C)C)cc2c(c1OC)OCO2,99.5%
7,COc1ccc(-c2nnc(SCC(=O)c3ccccc3)o2)cc1,102%
8,S=c1c2ncccc2c(-c2ccccn2)nn1Cc1ccccn1,93.5%
9,COc1cc(C2C=C(c3ccc(Cl)c(Cl)c3)N=C3SC(C)=CN32)cc(OC)c1OC (centres undefined),107%
10,O=C(NCCc1nccs1)c1cnc2c(S)cccc2c1,20.1%
11,CCCCCCN=C(N)CCCCCCCCCCC(N)=NCCCCCC,31.3%
12,CNC(=O)c1cc(Oc2ccc(NC(=O)Nc3ccc(Cl)c(C(C)(C)C)c3)c(F)c2)ccn1,66.6%
13,CN(C)c1ccc2c(c1)OC(N)=C(C#N)C2c1ccc2c(c1)CCO2 (centres undefined),32.2%
14,CCc1c(C(=O)NCc2c(O)ccc3cccc(O)c23)[nH]c(C)c1C(C)=O,62.2%
15,CC(=O)c1ccc(NCn2nc(-c3ccc(Cl)cc3)oc2=S)cc1,94.4%
16,COC(=O)c1cnc2c(c1)Oc1ccc(Cl)cc1-c1cc(C)nn1-2,76.6%
